One test concerns the target Albumin (Bos taurus) (UniProt P02769). Description: compounds binding labelled BSA control protein – biochemical, small-molecule microarray, Alexa647 label, 635/667 nm fluorescence, artefact control for SMM control protein annotation, profiling panel (AID 1118).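 Further: score merges 667 nm emission intensity and signal-to-noise per printed compound spot.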 The note with it: BSA-A647 binding, fluorescence 635 nm, higher = more signal.
Test [1] is described as follows: probe aXIP binding to arrayed compounds – biochemical, NeuroSMM set, 635/667 nm fluorescence, primary screen (AID 1119).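 Further: probe is the protein aXip251-270 applied at 1 µg/mL to compound-printed slides; binding of probe to printed compounds measured as 667 nm fluorescence plus signal to noise.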 The note with it: small-molecule microarray, higher = more signal, called active from +8 up or from −8 down.
Test [2] can be described thus: probe aNOTCH3 binding on compound microarray – biochemical, small-molecule microarray, 635/667 nm fluorescence, primary screen (AID 1120).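 Further: probe is a biotin-tagged antibody raised against NOTCH3 rather than NOTCH3 protein; score merges spot fluorescence near 667 nm with spot signal to noise.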 The settings on record: higher = more signal.
Test [3] can be described thus: probe aNOTCH2 binding on compound microarray – biochemical, small-molecule microarray, 635/667 nm fluorescence, primary screen (AID 1121).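 Further: score merges feature fluorescence read at 667 nm with its signal to noise.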 The settings on record: higher = more signal.
Test [4] addresses Carbonic anhydrase 2 (Homo sapiens) (UniProt P00918). Description: compounds binding carbonic anhydrase 2 – biochemical, small-molecule microarray, Alexa647-labelled CAII, profiling panel (AID 1122). The note with it: CAII-A647 binding fluorescence, higher = more signal.
A short description of test [5]: COS7 lysate on small-molecule microarray, probe aHis, 635 nm (AID 1123).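 Further: z-score combines 667nm fluorescence intensity with signal-to-noise per printed compound spot.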 The note with it: COS7 cell lysate, fluorescence, higher = more signal.
Test [6] can be described thus: probe aLAP1 signal on lysate-treated microarray – cell lysate, small-molecule microarray, COS7 lysate, primary screen (AID 1124).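 Further: lysate comes from COS7 cells expressing LAP1 and is applied at 0.3 µg/mL; score merges spot fluorescence near 667 nm with signal-to-noise over triplicate slides.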 The settings on record: probe aLAP1, fluorescence, higher = more signal.
The next test deals with Sam68 (KHDRBS1). Description: compounds binding KHDRBS1 protein – biochemical, small-molecule microarray, 635 nm fluorescence, primary screen (AID 1125).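 Further: score merges 667 nm channel intensity with signal to noise over triplicate slides.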 The note with it: higher = more signal.
Test [7] relates to Chordin-like protein 2 (CHRDL2). Description: compounds binding chordin-like 2 – biochemical, small-molecule microarray, 635 nm fluorescence, primary screen (AID 1126).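 Further: printed compound slides probed with Chrdl2 protein at 4 µg/mL for 1 h at 4 C; score merges 667 nm emission intensity with signal to noise over three replicate slides.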 The settings on record: fluorescence 635 nm, higher = more signal.
Test [8] concerns the target Concanavalin-A (Canavalia ensiformis) (UniProt P02866). Briefly: compounds binding concanavalin A lectin – biochemical, small-molecule microarray, Alexa647 label, 635 nm, artefact control for SMM control protein annotation, primary screen (AID 1127).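 Further: z combines 667 nm emission intensity with signal-to-noise across three replicate slides.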 The note with it: ConA-A647 binding fluorescence, higher = more signal.

This is an account of results in PubChem BioAssay.

SMILES strings stand for the structures. The source made the active and inactive calls.

Sequence of Concanavalin-A (Canavalia ensiformis) (P02866 whole entry, looked up): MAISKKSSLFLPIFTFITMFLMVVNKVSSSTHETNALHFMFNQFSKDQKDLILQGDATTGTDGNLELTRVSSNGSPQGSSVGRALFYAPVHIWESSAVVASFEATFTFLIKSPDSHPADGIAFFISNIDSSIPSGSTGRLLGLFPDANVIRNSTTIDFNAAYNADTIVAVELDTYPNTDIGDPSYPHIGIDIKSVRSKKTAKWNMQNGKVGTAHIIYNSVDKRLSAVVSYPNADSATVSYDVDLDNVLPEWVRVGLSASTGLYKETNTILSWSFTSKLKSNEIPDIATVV
Sequence of Albumin (Bos taurus) (P02769 whole entry, looked up): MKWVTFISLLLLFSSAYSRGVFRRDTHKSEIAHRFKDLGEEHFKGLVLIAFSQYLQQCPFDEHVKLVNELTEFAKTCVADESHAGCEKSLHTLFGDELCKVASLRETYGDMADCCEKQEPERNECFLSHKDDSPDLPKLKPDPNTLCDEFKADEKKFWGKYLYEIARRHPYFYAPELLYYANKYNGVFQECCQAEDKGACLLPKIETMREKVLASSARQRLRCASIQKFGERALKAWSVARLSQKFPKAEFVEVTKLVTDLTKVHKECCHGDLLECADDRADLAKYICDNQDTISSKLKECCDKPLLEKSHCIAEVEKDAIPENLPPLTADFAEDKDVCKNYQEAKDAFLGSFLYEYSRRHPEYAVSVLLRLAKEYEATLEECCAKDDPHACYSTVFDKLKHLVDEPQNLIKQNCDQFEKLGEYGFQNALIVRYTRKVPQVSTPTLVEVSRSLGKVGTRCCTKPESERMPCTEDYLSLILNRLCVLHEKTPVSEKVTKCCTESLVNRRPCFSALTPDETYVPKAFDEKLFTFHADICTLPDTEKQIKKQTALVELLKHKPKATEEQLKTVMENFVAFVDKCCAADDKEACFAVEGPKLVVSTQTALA

Turning to `CC(C)N1C(=O)C[C@@](C(=O)NCCCN(C)C)(c2ccc([N+](=O)[O-])cc2)[C@H]1c1ccc(CO)cc1`, the composite z-score with Albumin (Bos taurus) was -0.0399; in [2] it was 0.0628; in [3], -0.0698; in [4] it was 0.573; in [5], -0.185; in test [6], 0.0653. The composite z-score with Sam68 (KHDRBS1) was -0.579; in test [7] it was -0.0507; in test [8] it was -0.158. Besides, in [1], the composite Z-score is 0.183 (inactive).

For `COCCOC(=O)N1C(=O)[C@@]2(c3cc(C#Cc4ccc(OC)cc4)ccc31)[C@H](C(=O)Nc1nc3ccccc3s1)[C@H]1C(=O)O[C@H](c3ccccc3)[C@H](c3ccccc3)N1[C@@H]2c1ccc(O)cc1`, the composite z-score is 0.374 with Albumin (Bos taurus); 0.214 in test [2]; -0.118 in test [3]; -0.111 in test [4]; 1.91 in test [5]; 0.171 in test [6]. Besides, the composite z-score worked out at 1.33 in the test with Sam68 (KHDRBS1), 0.576 in test [7] and 1.16 in test [8]. Besides, the composite Z-score in test [1] was 0.364 (inactive).

Turning to `C=C(/C(=C/C[C@H](OC(C)=O)c1ccccc1OCCO)c1cc(C(=O)OC)ccc1OC)C(C)C`, the composite z-score is 0.469 with Albumin (Bos taurus); -0.0782 in [2]; -0.173 in test [3]; 0.491 in [4]; 1.26 in test [5]; -0.0654 in [6]. Further, the composite z-score in the test with Sam68 (KHDRBS1) is 0.527; in test [7] it was -0.152; in [8], 0.548. Further, in test [1], the composite Z-score was -0.0127 (inactive).

Turning to `OCC1CC(c2ccccc2)=NO1` (stereo not given), the composite z-score with Albumin (Bos taurus) was -0.558; in test [2], -0.185; in test [3] it was -0.124; in [4], -0.179; in test [5], -0.53; in [6] it was -0.437. For the same molecule, the composite z-score in the test with Sam68 (KHDRBS1) is -0.424; in test [7], 0.843; in [8], -0.36. Also, the composite Z-score in test [1] was -0.228 (inactive).

As for `O=C1O[C@H](c2ccccc2)[C@H](c2ccccc2)N2[C@H]1[C@@H](C(=O)Nc1nc3ccccc3s1)[C@]1(C(=O)Nc3ccccc31)[C@H]2c1ccc(OCCO)cc1`, the composite z-score with Albumin (Bos taurus) was 0.471; in test [2], 0.23; in test [3], -0.0895; in [4], 0.546; in [5], 0.823; in test [6], 0.328. The composite z-score is 1.3 with Sam68 (KHDRBS1), 0.608 in [7] and 1.12 in test [8]. Moreover, the composite Z-score in test [1] is -0.393 (inactive).

`Cc1ccc(S[C@]2(C(=O)O)CC(=O)N(Cc3cc(C(F)(F)F)cc(C(F)(F)F)c3)[C@@H]2c2ccc(CO)cc2)cc1`: the composite z-score in the test with Albumin (Bos taurus) was -1.78; in test [2], -0.512; in test [3], -0.154; in test [4] it was 0.65; in test [5] it was 1.23; in test [6] it was 0.549. The composite z-score in the test with Sam68 (KHDRBS1) was -0.25; in test [7], -2.37; in test [8], -1.24. Besides, the composite Z-score in test [1] is -0.483 (inactive).

On to `COC(=O)c1cn(C[C@@H](Cc2ccccc2)NC(=O)N[C@H](CO)CCc2oc(C(C)=O)c(C(=O)OC)c2C(=O)OC)nn1`, for which the composite z-score with Albumin (Bos taurus) is -0.0181; in test [2], 0.134; in test [3], -0.128; in [4] it was 0.182; in test [5], 0.5; in test [6], 0.421. The results for the composite z-score (with Sam68 (KHDRBS1); in [7]; in [8]) were 1.01, 1.15 and 0.299, respectively. The composite Z-score in [1] is 0.055 (inactive).

Turning to `C=C(/C(=C/C[C@H](OC(C)=O)c1cccc(OCCO)c1)c1cnc2ccccc2c1)C(C)C`, the composite z-score in the test with Albumin (Bos taurus) was 0.195; in test [2], 0.0701; in [3] it was -0.0859; in [4] it was 0.547; in [5], 0.276; in [6], -0.313. The composite z-score turned out to be 0.615 in the test on Sam68 (KHDRBS1), 1.05 in test [7] and 0.689 in [8]. Besides, the composite Z-score in test [1] was 0.896 (inactive).

Regarding `COC(=O)[C@@]1(Cc2ccccc2)[C@@H]2C(=CC(=O)[C@H]2CC(=O)C(=O)N(C)C)CN1C(=O)c1ccccc1`, the composite z-score came out at 0.93 in the test with Albumin (Bos taurus); 0.462 in test [2]; 0.23 in test [3]; 0.808 in test [4]; 2.61 in [5]; 0.931 in test [6]. For the same molecule, the composite z-score with Sam68 (KHDRBS1) is 1.2; in test [7], -0.202; in test [8], 1.08. Further, in test [1], the composite Z-score is -0.0478 (inactive).

As to `O=C1N(Cc2ccccc2)c2ccccc2[C@@H]2OC(c3ccc(OCCCO)cc3)=N[C@]12Cc1ccccc1`, the composite z-score is -0.34 with Albumin (Bos taurus); -0.0362 in test [2]; -0.0146 in test [3]; 0.607 in test [4]; 2.23 in test [5]; -0.327 in test [6]. The composite z-score in the test on Sam68 (KHDRBS1) came out at 1.3; in test [7], 0.29; in test [8] it was 1.11. For the same molecule, the composite Z-score in test [1] was -0.296 (inactive).

`COC(=O)c1c(CC[C@@H](CO)NC(=O)N2CCC[C@H]2Cn2cc(Cc3ccccc3)nn2)oc(C(C)=O)c1C(=O)OC`: the composite z-score was 0.0832 with Albumin (Bos taurus); 0.233 in test [2]; -0.133 in test [3]; 0.643 in [4]; 1.33 in test [5]; 0.381 in test [6]. For the same molecule, the composite z-score in the test with Sam68 (KHDRBS1) was determined as 0.694; in test [7], 0.668; in [8] it was 0.488. In test [1], the composite Z-score is -0.413 (inactive).

In the case of `CCCCC(=C=CC[C@@H](O)c1ccccc1OCCO)C[C@@H](O)COCc1ccccc1`, the composite z-score with Albumin (Bos taurus) is 0.338; in test [2], -0.281; in [3], -0.148; in test [4], 0.47; in [5], 1.95; in test [6], 0.207. For the same molecule, the composite z-score is 0.471 with Sam68 (KHDRBS1), -0.893 in [7] and -0.525 in test [8]. Also, the composite Z-score in test [1] is -0.0202 (inactive).

As for `C[N+](C)(C)CCCCCCNC(=O)[C@H]1C[C@H]2C(=O)NCC(=O)N2[C@H]1c1ccc(O)cc1`, the composite z-score in the test with Albumin (Bos taurus) is -0.0386; in [2] it was -0.114; in test [3], -0.149; in test [4] it was 0.422; in [5] it was 1.21; in test [6], 0.255. Moreover, the composite z-score stood at 1.12 with Sam68 (KHDRBS1), 0.856 in test [7] and 0.758 in test [8]. For the same molecule, the composite Z-score in [1] was 1.17 (inactive).

Regarding `C=C(/C(=C/C[C@H](OC(=O)c1ccncc1)c1ccc(CO)o1)c1cc(C(=O)OC)ccc1OC)C(C)C`, the composite z-score in the test with Albumin (Bos taurus) is 0.0703; in test [2], -0.0414; in [3], -0.116; in [4] it was 0.541; in test [5], 1.4; in test [6] it was 0.285. Also, the composite z-score is 1.05 in the test on Sam68 (KHDRBS1), 0.85 in test [7] and 0.557 in test [8]. Also, the composite Z-score in test [1] was -0.442 (inactive).

In the case of `CCCCC(O)C1C=CC2C(=O)N(c3ccccc3)C(=O)C2N1Nc1ccc(C(C)C)cc1` (stereo not given), the composite z-score with Albumin (Bos taurus) was 0.898; in [2] it was 0.315; in [3], -0.0073; in test [4], 0.712; in [5], 2.85; in test [6], 0.201. For the same molecule, the composite z-score with Sam68 (KHDRBS1) is 1.32; in test [7], -0.408; in test [8], 1.07. In addition, in [1], the composite Z-score is -0.535 (inactive).

Regarding `COc1cc(OC)c(C(O)C2C=CC3C(=O)N(C)C(=O)C3N2NC(=O)OC(C)(C)C)cc1Br` (stereo not given), the composite z-score was found to be 0.881 with Albumin (Bos taurus); 0.398 in [2]; 0.354 in test [3]; 0.584 in test [4]; 3.05 in [5]; 0.91 in test [6]. The composite z-score in the test with Sam68 (KHDRBS1) is 1.3; in [7], -0.251; in [8], 1.09. Further, the composite Z-score in [1] is 0.182 (inactive).
